This is part of a sample that, as a whole, favours compounds with a hit. Of some 79,000 tested, about 15% had one in any assay. Unmarked numbers belong to inactive results. Active and inactive are the calls of the source. Cut-off read from the data, not from the text of the source: active = growth inhibition above about 70%; inactive = the rest.

A short description of assay [1]: NCI Yeast Anticancer Drug Screen. Data for the rad50 strain (AID 155).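 Note: 0% = growth of vehicle-only cultures of the same strain.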 The following applies: S. cerevisiae rad50 strain growth inhibition, stronger effect = higher value. A digest of the protocol:
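Relative growth inhibition (compound vs vehicle) was measured in yeast with a defined repair-gene alteration.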

Assay [2] can be described thus: NCI Yeast Anticancer Drug Screen. Data for the mec2-1 strain (AID 157). The following applies: S. cerevisiae mec2-1 strain, stronger effect = higher value. The gist of the method: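 Yeast mec2-1 mutant treated with compound. Readout: growth inhibition vs vehicle controls.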
Assay [3] can be described thus: NCI Yeast Anticancer Drug Screen. Data for the sgs1 mgt1 strain (AID 161).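 Note: 0% = growth of cultures given vehicle only.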 The following applies: S. cerevisiae sgs1 mgt1 strain, stronger effect = higher value. The gist of the method:
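Read-out: growth inhibition vs vehicle controls. Cells: mutant yeast strain deficient in DNA damage repair.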

Assay [4] in a line: NCI Yeast Anticancer Drug Screen. Data for the cln2 rad14 strain (AID 165).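 Note: 0% = growth equal to vehicle treated cultures.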 The following applies: S. cerevisiae cln2 rad14 strain, stronger effect = higher value. The gist of the method: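 cln2 rad14 yeast strain; compound exposure; growth inhibition read vs vehicle controls.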
Assay [5] can be described thus: NCI Yeast Anticancer Drug Screen. Data for the bub3 strain (AID 167). The following applies: S. cerevisiae bub3 mutant strain, stronger effect = higher value. A digest of the protocol:
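Screening used yeast with an engineered genetic alteration affecting cell cycle control. Compound-exposed cultures were compared with vehicle cultures, and reduced growth was taken as inhibition.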

The nature of assay [6]: NCI Yeast Anticancer Drug Screen. Data for the mlh1 rad18 strain (AID 175). The following applies: S. cerevisiae mlh1 rad18 strain growth inhibition, stronger effect = higher value. A digest of the protocol: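 Yeast w/ defined DNA-repair lesions; compound exposure; growth vs vehicle controls → % inhibition.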
The mark [7] stands for this setting: at 5.0 µM (retest, dose inferred, filed as 0.5).
Setting [8] is: at 50.0 µM (retest, dose inferred, filed as 5.0).

Regarding `CCCCCCCCCCCCOCC[N+](CCO)(CCO)Cc1ccccc1`, the growth inhibition is 99% (active) in assay [1] (setting [7]); 99% (active) in assay [1] (setting [8]); 99.3% (active) in assay [1] (at 50.0 µM); 100% (active) in assay [2] (setting [7]); 99% (active) in assay [2] (setting [8]); 99.5% (active) in assay [2] (at 50.0 µM). Further, the growth inhibition in assay [3] (setting [7]) was 99% (active); in assay [3] (setting [8]), 99% (active); in assay [3] (at 50.0 µM) it was 99.2% (active); in assay [4] (setting [7]) it was 97% (active); in assay [4] (setting [8]), 99% (active); in assay [4] (at 50.0 µM), 98.4% (active). Also, the growth inhibition in assay [5] (setting [7]) is 97% (active); in assay [5] (setting [8]), 99% (active); in assay [5] (at 50.0 µM), 99% (active); in assay [6] (setting [7]), 98% (active); in assay [6] (setting [8]) it was 99% (active); in assay [6] (at 50.0 µM), 99.3% (active).
As for `Cc1ccc(N2C(c3ccccc3)=CC(=C3C=CC(=O)C=C3)C=C2c2ccccc2)cc1`, the growth inhibition in assay [1] (setting [7]) was 9%; in assay [1] (setting [8]), 71% (active); in assay [1] (at 50.0 µM) it was 94.2% (active); in assay [2] (setting [7]), 12%; in assay [2] (setting [8]), 83% (active); in assay [2] (at 50.0 µM), 98.5% (active). The growth inhibition was 7% in assay [3] (setting [7]); 83% (active) in assay [3] (setting [8]); 93.7% (active) in assay [3] (at 50.0 µM); -5% in assay [4] (setting [7]); 71% (active) in assay [4] (setting [8]); 78.9% (active) in assay [4] (at 50.0 µM). Besides, the growth inhibition in assay [5] (setting [7]) was 7%; in assay [5] (setting [8]) it was 80% (active); in assay [5] (at 50.0 µM), 92.5% (active); in assay [6] (setting [7]) it was 13%; in assay [6] (setting [8]), 89% (active); in assay [6] (at 50.0 µM), 96.8% (active).
As for `O=S(=O)(SCc1ccccc1)C(c1ccccc1)c1ccccc1`, the growth inhibition was 10% in assay [1] (setting [7]); 6% in assay [1] (setting [8]); 89.7% (active) in assay [1] (at 50.0 µM); 13% in assay [2] (setting [7]); 6% in assay [2] (setting [8]); 98.6% (active) in assay [2] (at 50.0 µM). The growth inhibition in assay [3] (setting [7]) is 13%; in assay [3] (setting [8]), 31%; in assay [3] (at 50.0 µM), 98% (active); in assay [4] (setting [7]) it was 5%; in assay [4] (setting [8]), -17%; in assay [4] (at 50.0 µM) it was 95.5% (active). In addition, the growth inhibition was 13% in assay [5] (setting [7]); 39% in assay [5] (setting [8]); 99.1% (active) in assay [5] (at 50.0 µM); 20% in assay [6] (setting [7]); 18% in assay [6] (setting [8]); 98% (active) in assay [6] (at 50.0 µM).
As for `CCCC(CCC)NCCOC(=O)C(CC)c1ccccc1` (stereo not drawn), the growth inhibition is 3% in assay [1] (setting [7]); 42% in assay [1] (setting [8]); 88% (active) in assay [1] (at 50.0 µM); -5% in assay [2] (setting [7]); 23% in assay [2] (setting [8]); 15.9% in assay [2] (at 50.0 µM). Further, the growth inhibition is 12% in assay [3] (setting [7]); 63% in assay [3] (setting [8]); 88.3% (active) in assay [3] (at 50.0 µM); -35% in assay [4] (setting [7]); 62% in assay [4] (setting [8]); 55.9% in assay [4] (at 50.0 µM). The growth inhibition in assay [5] (setting [7]) was 7%; in assay [5] (setting [8]), 75% (active); in assay [5] (at 50.0 µM), 49.6%; in assay [6] (setting [7]), 4%; in assay [6] (setting [8]) it was 47%; in assay [6] (at 50.0 µM), 75% (active).
For the compound `O=C(O)c1nc2cc(C(F)(F)F)ccc2nc1Nc1ccc(F)cc1`, the growth inhibition was 32% in assay [1] (setting [7]); 64% in assay [1] (setting [8]); 64% in assay [1] (at 50.0 µM); 23% in assay [2] (setting [7]); 66% in assay [2] (setting [8]); 68.2% in assay [2] (at 50.0 µM). In addition, the growth inhibition in assay [3] (setting [7]) is 23%; in assay [3] (setting [8]) it was 60%; in assay [3] (at 50.0 µM), 74.7% (active); in assay [4] (setting [7]) it was 20%; in assay [4] (setting [8]), 57%; in assay [4] (at 50.0 µM), 79.7% (active). For the same compound, the growth inhibition in assay [5] (setting [7]) was 31%; in assay [5] (setting [8]), 60%; in assay [5] (at 50.0 µM) it was 74.7% (active); in assay [6] (setting [7]), 30%; in assay [6] (setting [8]), 75% (active); in assay [6] (at 50.0 µM), 42.9%.
Turning to `O=[N+]([O-])c1cccn2nc(C3OC(CO)C(O)C3O)nc12` (stereo not drawn), the growth inhibition in assay [1] (setting [7]) is 3%; in assay [1] (setting [8]), 13%; in assay [1] (at 50.0 µM), -11.2%; in assay [2] (setting [7]), -3%; in assay [2] (setting [8]), -2%; in assay [2] (at 50.0 µM), -4.8%. The growth inhibition in assay [3] (setting [7]) is 0%; in assay [3] (setting [8]) it was 7%; in assay [3] (at 50.0 µM), -14.7%; in assay [4] (setting [7]) it was 3%; in assay [4] (setting [8]), -4%; in assay [4] (at 50.0 µM), 34.4%. Besides, the growth inhibition in assay [5] (setting [7]) is 0%; in assay [5] (setting [8]), -1%; in assay [5] (at 50.0 µM) it was -11.4%; in assay [6] (setting [7]), -2%; in assay [6] (setting [8]), 3%; in assay [6] (at 50.0 µM), -4.65%.

These data come from PubChem BioAssay (NCI).
